Screening results: PubChem BioAssay, several laboratories
CCHFV vOTU inh – CCHFV vOTU protease inhibitors, primary screen, biochemical, Pep-AMC substrate, fluorescence | inhibition, % at 11.5 µM | 370,000 compounds, 0.55% hits | AID 651958, 2012; in the data active = inhibition above about 30%; also: 0% = vehicle wells with enzyme and 100% = no enzyme wells
DUSP3 inh – VHR1 phosphatase inhibitors, primary screen, biochemical, absorbance, uHTS | Dual specificity protein phosphatase 3 (Homo sapiens), P51452 | recombinant VHR phosphatase, pNPP absorbance | inhibition, % at 13.3 µM | 290,000 compounds, 0.52% hits | AID 1654, 2009; in the data active = inhibition above about 50%
Target sequence (P51452 whole entry, looked up): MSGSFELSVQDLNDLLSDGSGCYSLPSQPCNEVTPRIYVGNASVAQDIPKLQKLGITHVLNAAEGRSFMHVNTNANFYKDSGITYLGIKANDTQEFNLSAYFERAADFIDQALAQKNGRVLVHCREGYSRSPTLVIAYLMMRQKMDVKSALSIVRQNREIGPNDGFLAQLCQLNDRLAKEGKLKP
MazEF act – activators of E. coli MazEF toxin-antitoxin RNase, primary screen, biochemical, fluorescence, uHTS; activation, % at 20 µM; 350,000 compounds, 0.32% hits; FAM/BHQ RNA-DNA oligo cleavage fluorescence, 5 h; in the data active = activation above about 50%
Target sequence (P0AE70 whole entry, looked up): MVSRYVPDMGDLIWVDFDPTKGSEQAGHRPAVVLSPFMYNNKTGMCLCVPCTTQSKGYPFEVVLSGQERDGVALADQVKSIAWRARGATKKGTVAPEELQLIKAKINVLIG
Vc quorum ag – inducers of Vibrio cholerae quorum light production without autoinducers, primary screen, BH1578 luxS cqsA deficient, single point; activation, % at 18.7 µM; V. cholerae BH1578 lux reporter, luminescence, 6 h; 350,000 compounds, 0.16% hits; AID 588436, 2011; in the data active = activation mostly above about 9.7%, no sharp cut-off
PrPC surface inh – inhibitors of human cell surface prion protein PrPC, primary screen, cell-based, TR-FRET; Major prion protein (Homo sapiens), P04156; TR-FRET read-out; inhibition, % at 13.8 µM; 370,000 compounds, 0.43% hits; AID 720596, 2013; in the data active = inhibition above about 24%; also: 0% = median of the test wells and 100% = reference compound wells
Yp Topo-I inh – Yersinia pestis topoisomerase I inhibitors, primary screen, biochemical, cleavage product accumulation, plate reader, single point; Y. pestis Topo-I cleavage product accumulation; activity, % at 10 µM; 360,000 compounds, 0.064% hits; AID 504884, 2011; in the data active = activity above about 50%, passing the limit was not always enough
Numbers without * were called inactive; i = inactive; / = no result shown; + = active, no number. In the library only some 1.8% were active in any assay of this set; here they are far more common.

SMILES	CCHFV vOTU inh	DUSP3 inh	MazEF act	Vc quorum ag	PrPC surface inh	Yp Topo-I inh
O=c1c2cc(Br)ccc2nc(-c2ccc(Cl)cc2)n1O	-11	52*	1	1	2	8
Cc1cc(NC(=O)CSc2nc(C3CCCCC3)nc3ccccc23)no1	2	10	6	0	14	28
CCCCn1c(=O)[nH]c2nc3cc(N)ccc3nc2c1=O	50*	1	-295	-1	-27	-7
Cc1sc2ncn(CC(=O)NCCCN3CCC(C)CC3)c(=O)c2c1S(=O)(=O)N1CCC(C)CC1	-4	60*	14	i	5	-5
COc1ccc2c(c1)CCCN2C(=O)C1CCCN(S(=O)(=O)c2cc(OC)ccc2OC)C1 (centres undefined)	-3	/	/	/	2	/
COc1ccc(NC(=O)N(C)C[C@H]2OCCCC[C@@H](C)Oc3ccc(N(C)C)cc3C(=O)N([C@H](C)CO)C[C@@H]2C)cc1	0	/	4	-1	-3	22
CCCCN1CC(=O)N2[C@H]3c4cc(C)ccc4OC[C@@H]3[C@H](c3ccccc3)[C@]2(C)C1=O	4	/	87*	-1	9	23
COCCn1c(SCC(=O)Nc2ccc(OC)cc2OC)nc2ccccc2c1=O	0	51*	4	i	13	2
CCOC(=O)N1CCN(Cc2c(F)cccc2Cl)CC1	-5	51*	6	0	-5	5
COc1cccc(CNC(=O)CCN2C(=O)[C@@H]3Cc4ccccc4CN3C2=O)c1	-12	-37	-11	-1	4	-9
Cc1ccc2c(COC(=O)c3ccccc3Br)cc(=O)oc2c1	3	60*	31	0	9	-8
C[C@@H]1CN([C@@H](C)CO)C(=O)c2cccc(NC(=O)Nc3ccccc3)c2O[C@H]1CN(C)C(=O)Nc1cccc2ccccc12	-8	/	5	0	-1	-12
CCCc1c(-c2ccc(O)cc2)nn(-c2ccc(O)cc2)c1-c1ccc(O)cc1	/	-1	51*	i	/	-13
CN[C@@H](CO)C(=O)NC[C@H]1O[C@@H](n2cnc3c(N)ncnc32)[C@H](O)[C@@H]1O	2	/	/	/	-4	/
C=CCn1c(C)cc(C(=O)CN2NS(=O)(=O)c3ccccc3C2=O)c1C	9	38	57*	i	8	-2
O=C(CNC(=O)c1cccc(S(=O)(=O)N2CCc3ccccc32)c1)Nc1ccccc1Br	1	/	-5	i	-2	21
CCOC(=O)c1c(/N=C/C2C(=O)NC(=O)NC2=O)sc2c1CCC2	-8	9	123*	i	-1	1
Cc1ccc(-n2c(SCC(=O)Nc3ccc4cn[nH]c4c3)nnc2-c2ccccc2)cc1	6	/	/	/	7	/
CCC(CC)C(=O)NCc1ccc2c(c1)cc(C)n2C	2	31	0	-1	14	9
Nc1nonc1-n1nnc(C(=O)N/N=C/c2cccc(Cl)c2)c1CN1CCCC1	5	/	6	32*	-5	6
Cc1c(OCC(=O)NCc2ccccn2)ccc2c(-c3ccccc3)cc(=O)oc12	-1	20	30	-1	-3	2
C=CCSc1nnc(CCc2ccccc2)n1N	-1	/	2	1	2	-3
CCOc1ccc(-c2nnc(Nc3ccc(OC)c(C(=O)N4CCCCC4)c3)c3ccccc23)cc1	3	34	-5	2	-1	5
Nc1nonc1-n1nnc(C(=O)N/N=C/c2cccc(F)c2)c1CN1CCCC1	-5	/	10	28*	2	2
CCCCNC(=O)C1(C(=O)c2ccc(OC)cc2)CC(C(=O)OCC)=NO1 (centres undefined)	5	/	/	/	7	/
SMILES	CCHFV vOTU inh	DUSP3 inh	MazEF act	Vc quorum ag	PrPC surface inh	Yp Topo-I inh
CCOc1ccc(NC(=O)CC(c2ccccc2)c2ccc(F)cc2)cc1 (centres undefined)	-9	11	1	0	2	1
CC(C)CNC(=O)OCc1cn(Cc2ccc(C(F)(F)F)cc2)nn1	-2	/	/	/	-11	/
O=S(=O)(c1ccc(F)cc1)N1CCN(c2ccc(-c3ccccc3)nn2)CC1	-7	37	63*	i	3	1
Cc1cccc(C(=O)O)c1NC(=O)Cc1cccc2ccccc12	7	-8	-5	0	3	-9
Cn1c(CCN2CCN(c3ccccn3)CC2)nc2cc(NC(=O)COc3ccccc3)ccc21	1	29	3	0	-15	11
CCOc1ccc(OCCC(=O)Nc2cccc(S(=O)(=O)N3CCCC3)c2)cc1	5	/	2	0	14	21
O=C(C1=C(O)C(=O)N(c2nccs2)C1c1ccccc1)c1cc2ccccc2o1 (centres undefined)	-7	17	227*	i	8	-5
CCCc1cc2c(=O)c(-c3nc4ccccc4s3)c(COCC(=O)O)oc2cc1O	2	-3	60*	0	6	-2
COc1cc(C2CC(=O)Nc3n[nH]c(-c4ccccc4)c32)cc(OC)c1OC (centres undefined)	/	15	9	/	/	/
Cn1cc(C=C(C#N)C#N)c2ccccc21	-4	0	154*	0	3	-1
COc1ccc(Br)c(C(=O)OCc2cc(=O)oc3cc(C)ccc23)c1	7	12	86*	0	-4	16
COc1cccc2c1C(=N)c1c(O)c3c(c(O)c1C2=O)CC(O)(C(C)=O)CC3OC1CC(N)C(O)C(C)O1 (centres undefined)	/	/	-30	i	/	231*
O=C(O)c1cc(Cl)ccc1-c1ccc(/C=C/c2cc(C(F)(F)F)[nH]c(=O)n2)o1	-2	7	-320	i	-10	11
Cc1cc(C)n(-c2ccc(NN=C(C#N)C#N)cc2)n1	-6	18	-3	0	-9	4
O=C(NC1CCN(Cc2ccccc2)CC1)c1ccc2c(c1)OCCCO2	6	22	2	-1	3	70*
Cc1ccc(CNc2nc3ccc(C)cc3n3cnnc23)cc1	-6	-18	14	/	5	8
Cc1ccc(C2C(C(=O)c3cc4ccccc4o3)=C(O)C(=O)N2c2cc(C)on2)cc1 (centres undefined)	7	12	9	i	12	85*
CCc1c(C)nc2ccc(Br)cc2c1SCCC#N	1	-4	-3	i	47*	23
COc1ccc(CN2C[C@@H](CO)O[C@@H](n3cnc4c(NCCO)ncnc43)C2)cc1	0	/	/	i	-2	-3
O=C(CC1CCCC1)N1CC[C@H]2[C@H](CCCN2Cc2ccccc2)C1	5	/	/	/	0	/
COc1ccc2c(c1OC)C(=O)OC2	7	30	4	0	2	0
O=C(Nc1ccc(Cl)cc1)c1nc[nH]c1C(=O)NCCN(CCNC(=O)c1[nH]cnc1C(=O)Nc1ccc(Cl)cc1)CCNC(=O)c1[nH]cnc1C(=O)Nc1ccc(Cl)cc1	/	/	-222	i	/	64*
CC(Nc1ccc(F)cc1)=[N+](C)CCNS(=O)(=O)c1ccc(Cl)cc1	13	14	-5	i	0	-1
NS(=O)(=O)c1ccc(Oc2ccc(S(N)(=O)=O)cc2)cc1	1	16	4	-1	5	-3
